Shown are actives, neighbours in structure and some others; about 12% of the full set was active somewhere.
Gal4-VP16 FLuc – counter-screen for ROR gamma inhibitors: Gal4-VP16 reporter; 310,000 tested, 3.5% active; Drosophila S2 Gal4-VP16 UAS-luciferase, luminescence, 20 h; Potency, µM (doses to about 53.6 µM), inactives show at the highest dose activity, negative = inhibition, hits mostly inhibitors;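 note: Gal4-VP16 expression switched on by copper sulfate through the metallothionein promoter; nearly all actives have a fitted effect of over 50% in size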
Sfp PPTase inh – blocks B. subtilis Sfp PPTase activity; Potency, µM, for inactives: largest response in the series, negative = inhibition, hits mostly inhibitors; Q9F4F7; Biochemical Sfp PPTase activity, qHTS; 310,000 tested, 3.5% active;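 note: the enzyme is Sfp with the accession as filed and its product quenches rhodamine fluorescence; 0% = enzyme reaction without inhibitor and -100% = no enzyme wells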
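Fluorescence-quenching assay: 15 nM Sfp-PPTase preincubated 15 min at room temperature with compound, then 5 uM rhodamine-CoA and 12.5 uM BHQ-2-labelled YbbR peptide added. Fluorescence (ex 525/em 598 nm) read at start and after 30 min; difference gives rate.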
ALDH1A1 block – inhibitors of human aldehyde dehydrogenase 1A1; Purified ALDH1A1, NADH fluorescence, propionaldehyde substrate; Potency, µM (series often up to 75.3 µM), for inactives: top-dose activity, negative = inhibition, hits mostly inhibitors; 220,000 tested, 7.3% active; AID 1030; active = well fitted inhibition curve with a large enough effect, not every such curve was filed as active; inconclusive = small, poorly fitted or top-dose-only effect, or another doubt; inactive = no such curve, though single readings can be large or run the other way;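 note: plate controls were no enzyme wells and a reference inhibitor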
PLK1 PBD block – PLK1 (human) polo-box domain binding inhibition; P53350; Plk1 PBD binding of FITC phosphopeptide, fluorescence polarization; Potency, µM, for the others: max response, negative = inhibition, most hits filed as inhibitors; 360,000 tested, 2.8% active; note: series mostly up to about 57 µM; nearly all actives have a fitted effect of over 65% in size
RORgamma inh – inhibitors of mouse ROR gamma transcriptional activity; P51450; Drosophila S2 Gal4-RORgamma UAS-luciferase reporter, 20 h; Potency, µM (series often up to 53.6 µM), for inactives: at the top dose activity change, negative = inhibition, most hits filed as inhibitors; 310,000 tested, 5.4% active; AID 2551; note: nearly all actives have a fitted effect of over 60% in size
Target sequence (P51450 whole entry, looked up, the tested form may be a part): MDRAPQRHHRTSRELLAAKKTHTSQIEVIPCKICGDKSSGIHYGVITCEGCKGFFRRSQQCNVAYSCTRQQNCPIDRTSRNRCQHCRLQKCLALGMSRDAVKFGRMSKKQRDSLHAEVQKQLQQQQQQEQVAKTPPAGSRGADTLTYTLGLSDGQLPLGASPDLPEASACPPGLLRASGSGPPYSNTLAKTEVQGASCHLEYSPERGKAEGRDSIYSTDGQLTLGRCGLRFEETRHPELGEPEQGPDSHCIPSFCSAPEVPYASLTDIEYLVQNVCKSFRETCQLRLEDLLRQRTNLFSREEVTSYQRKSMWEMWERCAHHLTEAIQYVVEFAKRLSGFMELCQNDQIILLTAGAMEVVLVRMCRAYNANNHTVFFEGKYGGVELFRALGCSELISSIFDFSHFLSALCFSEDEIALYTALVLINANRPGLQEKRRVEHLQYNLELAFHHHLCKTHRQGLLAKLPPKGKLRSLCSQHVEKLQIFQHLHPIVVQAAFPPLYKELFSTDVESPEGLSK
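Drosophila Schneider cells stably carrying a metallothionein-driven Gal4 DBD–ROR gamma fusion and a UAS-Photinus luciferase reporter were exposed to compound for 1 hr, then induced with copper sulfate (700 uM final) for 20 hr at ambient temperature before luminescence reading.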
* marks the source's active call; other numbers are inactive results; ? = inconclusive; nt = no result shown; ! = not confirmed by another sample; [ ] = remark or other dose. Unless noted, calls come from the whole dose curve; as a rule, active = well fitted curve in the direction sought with a large enough effect; inconclusive = small, poorly fitted or top-dose-only effect, or another doubt; inactive = no such curve, though single readings can be large; an effect the other way counts as inactive or inconclusive. Unless noted, % is set by controls: 0 for no effect and ±100 for the full control effect; potency is the fitted concentration of half-maximal effect.

SMILES	Gal4-VP16 FLuc	Sfp PPTase inh	ALDH1A1 block	PLK1 PBD block	RORgamma inh
C/C(=C\C(=O)c1c(O)cc(C)oc1=O)N(C)C	-3.4%	-8.5%	1.8%	29.9µM*	3.9%
CO[C@@H]1COC(=O)C/C=C\[C@H](C)[C@H](OC)COC(=O)[C@H](C)NC(=O)C/C=C\[C@H]1C	2.2%[10 µM]	13.3%	-1.6%[13.5 µM]	nt	1.5%[10 µM]
C=C1c2ccccc2NC(=S)N1Cc1ccc2c(c1)OCO2	?	-20.0%	-11.6%	?	3.16µM*
Cc1nc(N2CCN(C(=O)c3cccs3)CC2)c2c3c(sc2n1)CCCC3	17.0%	-9.4%	nt	-13.6%	17.9%
COC(=O)C1=CN(c2ccc3c(c2)OCO3)C(N)=C(C#N)C1c1ccc(-c2ccccc2)cc1 (centres undefined)	nt	nt	nt	-10.0%	nt
CCc1nnc(NC(=O)c2ccc(S(=O)(=O)N(CC)CC)cc2)s1	?	-0.1%	-4.1%	-1.4%	-38.7%
C/C(=N\NC(=O)c1ccncc1)c1cccnc1	-9.3%	-1.6%	nt	-2.4%	-1.1%
COc1ccc(OCCn2cc(/C=N/NC(=O)c3ccncc3)c3ccccc32)cc1	8.91µM*	-13.1%	?	3.8%	5.01µM*
COc1ccc(/C=C2\CCc3ccccc3C2=O)cc1OC	-10.0%	-15.6%	?	1.0%	43.6%
O=C(NC1CCCc2ccccc21)c1ccccc1 (centres undefined)	0.3%	-5.9%	9.8%	1.2%	23.2%
O=C(CSc1ccc(-c2ccccc2)nn1)N1CCN(c2ccccc2)CC1	?	79.4µM*	22.4µM*	-4.3%	?
S=c1[nH]nc(C2CCCCC2)n1/N=C/C(Cl)=C\c1ccccc1	5.62µM*	2.9%	5.2%	-23.1%	2µM*
Cc1ccc(S(=O)(=O)NCc2ccncc2)cc1	7.94µM*	18.7%	-1.8%	-8.7%	-14.9%
Cc1onc(-c2ccccc2Cl)c1C(=O)N(C)C1CCCCC1	2.51µM*	-8.8%	?	-0.6%	-14.3%
O=C(Cn1c(=O)n(Cc2ccco2)c(=O)c2c3c(sc21)CCCCC3)Nc1ccccc1	-6.6%	-103.3%	7.08µM*	-27.1%	30.1%
Cc1c(Cl)cnc(NC(=O)COC(=O)c2ccc([N+](=O)[O-])s2)c1Cl	-5.0%	?	11.2µM*	?	34.6%
COc1ccc(NC(=O)C(C)Sc2ccccc2)cc1 (centres undefined)	4.0%	6.0%	-1.7%	-0.3%	23.8%
O=C(Nc1nc(=O)c2ccccc2s1)c1ccc(F)cc1	2.82µM*	56.2µM*	?	-1.5%	7.08µM*
Cc1cnc(C(=O)N2CCCC(C(=O)c3ccc(C(C)(C)C)cc3)C2)cn1 (centres undefined)	-4.1%	3.7%	12.6µM*	-4.4%	-19.7%
COc1ccc(S(=O)(=O)Nc2ccccc2)cc1	nt	nt	nt	-3.5%	nt
Cc1ccc(S(=O)(=O)N2[C@H](CC(=O)c3cccc4ccccc34)OC[C@@H]2C)cc1	nt	nt	nt	-15.3%	nt
CCOCCCn1c(=S)[nH]c2cc3c(cc2c1=O)OCO3	2.51µM*	10.8%	?	4.5%	2.51µM*
O=C(COc1ccccc1)Nc1cccc(-c2nc3cc4ccccc4cc3[nH]2)c1	2µM*	14.2%	?	-3.1%	1µM*
COC(=O)C[C@H]1C[C@H]2c3cc(NC(=O)NC4CCCC4)ccc3O[C@H]2[C@@H](CO)O1	nt	nt	nt	-4.4%	nt
O=C(OC1C[C@@H]2CC3C[C@H](C1)N2CC3=O)c1c[nH]c2ccccc12 (some centres undefined)	2.8%	10.7%	nt	nt	8.9%
SMILES	Gal4-VP16 FLuc	Sfp PPTase inh	ALDH1A1 block	PLK1 PBD block	RORgamma inh
Cc1ccsc1/C=C1\CCc2ccccc2C1=O	11.2µM*	-19.2%	?	-5.7%	?
CCNC(=O)C1(C)CCCN(C(=O)c2ccccc2Br)C1 (centres undefined)	nt	nt	nt	-9.6%	nt
CC(C)(c1cc(Cl)c(O)c(CN2CCOCC2)c1)c1cc(Cl)c(O)c(CN2CCOCC2)c1	nt	nt	nt	3.8%	nt
COc1cc(/C=N/N2CCN(C3c4ccccc4-c4ccccc43)CC2)cc(OC)c1OC	-1.2%	?	11.2%	-4.6%	41.3%
Cc1ccc(/C=N/N=C2/NC(=O)C(CC(=O)Nc3ccc(Cl)cc3)S2)o1 (centres undefined)	?	35.5µM*	-2.8%	-0.4%	11.2µM*
CS(=O)(=O)N1CCC2(CC1)CN(c1cccc(-c3ccccc3)c1)C2	1.8%	3.0%	?	nt	29.6%
CC(C)CCCC(C)C1CCC2C3CC=C4CC(=O)CC[C@@]4(C)C3CC[C@@]12C (some centres undefined)	-2.5%	5.3%	-3.1%	nt	-4.8%
COc1ccc(-c2nc3ccc(Br)cn3c2Cc2ccccc2)cc1OC	nt	nt	nt	-2.8%	nt
COC(=O)c1c(NC(=O)/C=C/c2ccco2)sc2c1CCC2	-18.0%	-5.9%	1.7%	-4.7%	7.7%
C=CCOc1cccn2c(N(C)C(=O)c3ccc(OC)cc3)c(CC)nc12	nt	nt	nt	-6.8%	nt
O=C(O)c1cccnc1C(=O)O	-3.5%	89.1µM*!	7.6%	-5.8%	21.0%
C/C(N)=C(/C#N)C(=O)CSc1nc2scc(-c3ccccc3)c2c(=O)n1C	-19.2%	-6.5%	5.62µM*	4.4%	?
Cc1ccccc1N1Cc2ccccc2C1	-0.3%	-5.2%	28.2µM*	-4.6%	-10.8%
COc1ccc(Cl)cc1N1C(=O)C2CCCN2C1c1ccc(F)cc1 (centres undefined)	-3.5%	7.7%	1.3%	1.4%	9.5%
N#CC1=C(N)SC(N)=C(C#N)C1c1ccc(C(F)(F)F)cc1	-4.3%	-79.6%	25.1µM*	nt	8.5%
O=C(NC(=S)Nc1cccc([N+](=O)[O-])c1)C1CCCCC1	?	-2.1%	nt	-2.3%	10µM*
CCCCCNC(=O)C(c1ccncc1)n1c(=O)c(-c2cc3ccccc3[nH]2)nc2ccccc21 (centres undefined)	nt	nt	nt	0.5%	nt
CCN(CC)CCOC(=O)c1cccnc1	-15.3%	14.6%	nt	nt	22.7%
Cc1nc2c(-c3ccc(Cl)cc3)c(C)[nH]n2c(=O)c1Cc1ccccc1	?	8.8%	?	-20.9%	1.41µM*
O=S(=O)(Cc1ccccc1)C(c1ccccc1)S(=O)(=O)Cc1ccccc1	nt	nt	nt	-7.5%	nt
CC1(C)CC(=O)c2cnc(NC(=O)CSc3nc4ccccc4o3)nc2C1	1.4%	70.8µM*	-13.1%	-8.3%	26.0%
c1ccc(-c2nc3cnccn3c2Nc2ccc3c(c2)OCCO3)cc1	-7.8%	6.3%	-0.3%	-11.8%	-4.2%
NNC(=O)c1sccc1OCc1ccc(Cl)cc1Cl	?	3.7%	3.55µM*	-22.7%	-35.8%
O=C(CN(Cc1ccccc1)C(=O)CCl)c1cccc(Br)c1	nt	nt	nt	-20.1%	nt
CN(C)NC(=S)NC1CCS(=O)(=O)C1 (centres undefined)	-13.8%	79.4µM*	nt	-0.8%	-25.7%

Screens deposited in PubChem BioAssay by National Center for Advancing Translational Sciences (NCATS).
